Laboratory results reported in PubChem BioAssay.
The source made the active and inactive calls. Unless noted, no rule for the calls is given here.

Key:
[1] = anti-His antibody binders, primary screen, artefact control for SMM control protein annotation, biochemical, small-molecule microarray, 635 nm fluorescence (AID 1128); settings: anti-His Alexa647 antibody binding, higher = more signal;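 also: score merges feature fluorescence with signal-to-noise for each printed compound spot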
[2] = system: Human papillomavirus type 1a E7 protein (residues 1-88); test: HPV1a E7 small-molecule binders, primary screen, biochemical, small-molecule microarray, residues 1-88, 635 nm (AID 1129); settings: small-molecule microarray binding, fluorescence 635 nm; higher = more signal
[3] = target: Focal adhesion kinase 1 (Homo sapiens) (UniProt Q05397); test: small-molecule microarray binders of FAK, primary screen, biochemical, 635/667 nm fluorescence, BSA, DTT (AID 1130); settings: PTK2 binding, 635 nm fluorescence, higher = more signal;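 also: composite of spot emission at 667 nm and signal to noise over triplicate slides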
Focal adhesion kinase 1 (Homo sapiens), sequence (Q05397 whole entry, looked up): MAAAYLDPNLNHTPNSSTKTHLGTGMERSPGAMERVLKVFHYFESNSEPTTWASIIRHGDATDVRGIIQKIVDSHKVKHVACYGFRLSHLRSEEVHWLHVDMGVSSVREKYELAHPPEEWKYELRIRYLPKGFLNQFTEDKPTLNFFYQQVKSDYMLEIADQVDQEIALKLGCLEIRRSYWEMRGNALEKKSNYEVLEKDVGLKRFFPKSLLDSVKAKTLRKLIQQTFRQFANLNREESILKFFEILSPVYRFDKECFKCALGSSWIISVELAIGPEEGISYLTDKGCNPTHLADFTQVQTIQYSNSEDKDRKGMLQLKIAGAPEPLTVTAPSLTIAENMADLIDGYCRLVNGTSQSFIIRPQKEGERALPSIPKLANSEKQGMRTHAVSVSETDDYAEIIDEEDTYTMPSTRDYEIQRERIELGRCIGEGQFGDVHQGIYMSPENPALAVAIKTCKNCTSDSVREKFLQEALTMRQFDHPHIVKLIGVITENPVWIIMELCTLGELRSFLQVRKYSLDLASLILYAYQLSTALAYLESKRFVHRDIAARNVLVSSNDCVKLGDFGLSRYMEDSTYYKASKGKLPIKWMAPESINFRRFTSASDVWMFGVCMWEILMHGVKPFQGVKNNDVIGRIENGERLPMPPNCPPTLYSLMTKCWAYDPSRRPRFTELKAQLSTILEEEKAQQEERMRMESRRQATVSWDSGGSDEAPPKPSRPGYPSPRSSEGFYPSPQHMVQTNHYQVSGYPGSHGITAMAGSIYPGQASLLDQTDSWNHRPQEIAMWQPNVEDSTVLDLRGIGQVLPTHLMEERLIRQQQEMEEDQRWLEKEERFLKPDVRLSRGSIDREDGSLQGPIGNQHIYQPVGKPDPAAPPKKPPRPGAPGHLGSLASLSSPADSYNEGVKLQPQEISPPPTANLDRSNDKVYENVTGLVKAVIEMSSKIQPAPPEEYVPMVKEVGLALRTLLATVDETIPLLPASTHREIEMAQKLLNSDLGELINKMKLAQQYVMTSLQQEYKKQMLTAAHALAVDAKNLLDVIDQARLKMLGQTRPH

[4] = system: Fibrinogen (Alexa647-labelled); test: fibrinogen binders on compound microarrays, profiling panel, artefact control for SMM control-protein annotation, biochemical, small-molecule microarray, 635/667 nm fluorescence (AID 1131); settings: fibrinogen-A647 binding fluorescence, higher = more signal;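 also: z-score merges 667 nm fluorescence with per-spot signal-to-noise over triplicate slides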
[5] = target: Follistatin (Homo sapiens) (UniProt P19883); test: follistatin binders on small-molecule microarrays, primary screen, biochemical, small-molecule microarray, 635/667 nm fluorescence (AID 1132); settings: FST binding, 635 nm fluorescence, higher = more signal
Follistatin (Homo sapiens), sequence (P19883 whole entry, looked up): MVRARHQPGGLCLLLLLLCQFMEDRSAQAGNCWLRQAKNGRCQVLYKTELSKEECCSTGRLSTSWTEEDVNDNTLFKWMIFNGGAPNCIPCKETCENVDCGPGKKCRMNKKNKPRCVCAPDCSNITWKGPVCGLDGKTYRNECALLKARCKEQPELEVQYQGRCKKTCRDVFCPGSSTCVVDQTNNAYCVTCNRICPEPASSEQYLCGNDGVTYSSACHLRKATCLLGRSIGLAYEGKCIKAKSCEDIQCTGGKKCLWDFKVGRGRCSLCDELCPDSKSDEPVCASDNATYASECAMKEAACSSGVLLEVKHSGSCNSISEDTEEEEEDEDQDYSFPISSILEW

[6] = target: Fibroblast growth factor 2 (Homo sapiens) (UniProt P09038); test: FGF2 binders on small-molecule microarrays, primary screen, biochemical, small-molecule microarray, 635/667 nm fluorescence (AID 1133); settings: small-molecule microarray binding, FGF2, fluorescence 635/667; higher = more signal
Fibroblast growth factor 2 (Homo sapiens), sequence (P09038 whole entry, looked up): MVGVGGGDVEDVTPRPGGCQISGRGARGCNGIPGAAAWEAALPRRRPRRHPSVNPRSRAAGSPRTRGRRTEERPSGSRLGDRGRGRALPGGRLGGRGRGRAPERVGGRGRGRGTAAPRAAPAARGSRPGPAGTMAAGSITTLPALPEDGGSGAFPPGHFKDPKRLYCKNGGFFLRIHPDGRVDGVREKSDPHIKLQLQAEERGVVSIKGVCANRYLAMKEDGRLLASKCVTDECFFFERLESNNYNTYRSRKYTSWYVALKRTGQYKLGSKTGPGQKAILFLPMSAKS

[7] = mitochondrial membrane potential change in A549 cells, profiling panel, cell-based, JC-1 fluorescence, basal, 24 h, 100 nL (AID 1138); settings: higher = more signal;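 also: A549 lung adenocarcinoma cells under basal conditions with no added stimulus; test concentration not given here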
Lefty1 = Lefty1 binders on small-molecule microarrays, primary screen, biochemical, small-molecule microarray, 635/667 nm fluorescence (AID 1139); settings: small-molecule microarray binding, fluorescence 635/667; higher = more signal
[8] = system: wheat germ agglutinin (Triticum aestivum), Alexa647-labelled; test: wheat germ agglutinin binders on compound microarrays, profiling panel, artefact control for SMM control-protein annotation, biochemical, small-molecule microarray, 635/667 nm fluorescence (AID 1140); settings: WGA-A647 binding, 635 nm fluorescence, higher = more signal;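 also: score merges 667 nm feature emission with signal to noise over triplicate slides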
[9] = target: Luciferin 4-monooxygenase (Photinus pyralis) (UniProt P08659); test: firefly luciferase enzyme inhibitors, primary screen, biochemical, luminescence, purified enzyme, 2006 set (AID 1141); settings: SteadyGlo luminescence, 30 min, higher = more signal, called active from +8 up or from −8 down;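 also: cell-free assay with purified firefly luciferase at 100 ng per well in PBS; test concentration not given here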
Luciferin 4-monooxygenase (Photinus pyralis), sequence (P08659 whole entry, looked up): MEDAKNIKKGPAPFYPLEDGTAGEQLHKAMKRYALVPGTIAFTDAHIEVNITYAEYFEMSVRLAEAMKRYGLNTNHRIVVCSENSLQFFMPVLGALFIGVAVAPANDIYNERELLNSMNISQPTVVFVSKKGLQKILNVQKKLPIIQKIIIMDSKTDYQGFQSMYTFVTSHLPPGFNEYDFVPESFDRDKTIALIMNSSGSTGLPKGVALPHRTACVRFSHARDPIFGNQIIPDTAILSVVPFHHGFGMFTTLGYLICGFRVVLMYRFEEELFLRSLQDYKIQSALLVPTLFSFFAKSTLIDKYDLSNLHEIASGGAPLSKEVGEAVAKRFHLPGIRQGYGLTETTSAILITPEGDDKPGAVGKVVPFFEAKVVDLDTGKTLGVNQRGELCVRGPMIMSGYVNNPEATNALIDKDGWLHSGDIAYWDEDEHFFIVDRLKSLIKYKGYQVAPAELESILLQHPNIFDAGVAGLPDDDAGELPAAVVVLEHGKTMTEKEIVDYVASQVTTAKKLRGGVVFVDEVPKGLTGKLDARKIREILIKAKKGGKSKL

[10] = system: Wnt5a (protein binding on small-molecule microarray); test: Wnt5a binders on small-molecule microarray, primary screen, biophysical, 635/667 nm fluorescence (AID 1142); settings: 635 nm fluorescence, higher = more signal;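 also: fluorescence read at 667 nm with signal to noise per printed feature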
[11] = cell viability in Huh7 cells, primary screen, cytotoxicity control for HCV replication inhibitor project, CellTiter-Glo luminescence, basal, 48 h (AID 1143); settings: Huh7 HCV replicon, higher = more signal, called active from +8 up or from −8 down;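 also: Huh7 hepatoma cells carrying a hepatitis C replication reporter with no stimulus; test concentration not given here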
[12] = P. aeruginosa biofilm formation inhibitors, primary screen, PAO1 strain, BacTiter-Glo luminescence, LB-PBS (AID 1144); settings: 12 h, higher = more signal
[13] = CREB reporter modulators without forskolin, primary screen, cell-based, PC12, CRE-LacZ reporter, unstimulated (AID 1145); settings: no forskolin, luminescence, 4.5 h, higher = more signal, called active from +8 up or from −8 down
[14] = CREB reporter modulators under forskolin, primary screen, cell-based, PC12, CRE-LacZ reporter, forskolin-stimulated (AID 1146); settings: luminescence, 4.5 h, higher = more signal, called active from +8 up or from −8 down;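 also: PC12 cells with 6xCRE LacZ reporter stimulated by forskolin 10 µM; beta-galactosidase reporter signal reflecting CREB driven transcription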
[15] = target: Streptavidin (Streptomyces avidinii) (UniProt P22629); test: streptavidin binders on small-molecule microarray, primary screen, artefact control for SMM compound annotation, biophysical, 635/667 nm fluorescence (AID 1147); settings: streptavidin binding, higher = more signal;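 also: signal reflects streptavidin binding to arrayed compounds as a control protein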
Streptavidin (Streptomyces avidinii), sequence (P22629 whole entry, looked up): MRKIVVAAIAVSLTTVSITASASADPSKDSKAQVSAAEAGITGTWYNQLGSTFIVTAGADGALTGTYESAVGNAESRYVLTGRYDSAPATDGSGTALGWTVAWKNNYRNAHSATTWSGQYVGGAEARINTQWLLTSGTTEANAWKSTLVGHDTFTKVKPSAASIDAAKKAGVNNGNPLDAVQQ

[16] = small-molecule binders of probe aInhba, primary screen, biochemical, small-molecule microarray, 635/667 nm fluorescence (AID 1148); settings: higher = more signal;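 also: score merges 667nm spot fluorescence with signal-to-noise for antibody binding to printed compounds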
Torsin-1A (Homo sapiens) [17] = target: Torsin-1A (Homo sapiens) (UniProt O14656); test: torsin A binders from cell lysate, primary screen, small-molecule microarray, wild-type, 635/667 nm (AID 1149); settings: COS7 hTOR1A-WT lysate, 635 nm fluorescence, higher = more signal
Torsin-1A (Homo sapiens), sequence (O14656 whole entry, looked up): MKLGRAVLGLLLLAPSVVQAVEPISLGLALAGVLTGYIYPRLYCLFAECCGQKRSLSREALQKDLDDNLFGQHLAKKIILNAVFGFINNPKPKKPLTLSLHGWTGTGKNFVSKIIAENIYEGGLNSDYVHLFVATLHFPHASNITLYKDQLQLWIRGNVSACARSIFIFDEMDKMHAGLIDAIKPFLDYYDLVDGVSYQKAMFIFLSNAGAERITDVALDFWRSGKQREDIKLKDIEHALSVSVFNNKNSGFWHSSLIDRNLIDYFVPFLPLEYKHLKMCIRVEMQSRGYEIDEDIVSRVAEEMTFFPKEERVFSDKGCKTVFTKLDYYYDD

Torsin-1A (Homo sapiens) [18] = target: Torsin-1A (Homo sapiens) (UniProt O14656); test: small-molecule binders of mutant TOR1A in lysate, primary screen, cell lysate, small-molecule microarray, COS7 lysate, 635/667 nm fluorescence (AID 1150); settings: COS7 hTOR1A mutant lysate, 635 nm fluorescence, higher = more signal;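 also: score pools 667 nm emission and signal to noise measuring lysate protein binding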
[19] = system: Sonic hedgehog protein (Shh); test: small-molecule binders of Shh protein, primary screen, biochemical, small-molecule microarray, 635/667 nm fluorescence (AID 1151); settings: small-molecule microarray binding, 635 nm fluorescence; higher = more signal;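 also: Shh protein binding to compounds spotted on small-molecule microarray slides; score combines spot fluorescence intensity with signal-to-noise across triplicate slides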

| Structure (SMILES) | composite z-score [1] | composite z-score [2] | composite z-score [3] | composite z-score [4] | composite z-score [5] | composite z-score [6] | z-score [7] | composite z-score (Lefty1) | composite z-score [8] | z-score [9] | composite z-score [10] | z-score [11] | z-score [12] | z-score [13] | z-score [14] | composite z-score [15] | composite z-score [16] | composite z-score (Torsin-1A (Homo sapiens) [17]) | composite z-score (Torsin-1A (Homo sapiens) [18]) | composite z-score [19] |
| --- | --- | --- | --- | --- | --- | --- | --- | --- | --- | --- | --- | --- | --- | --- | --- | --- | --- | --- | --- | --- |
| O=C(CS)NCCCCCCNC(=O)[C@H]1C[C@H]2C(=O)N[C@@H](Cc3ccccc3)C(=O)N2[C@H]1c1ccc(O)cc1 | 1.29 | 1.25 | 0.904 | 0.476 | 1.22 | 1.62 | -1.61 | 0.852 | 0.195 | -1.17 (inactive) | 0.491 | 0.167 (inactive) | -0.31 (inactive) | 0.822 (inactive) | 0.368 (inactive) | -0.513 | -0.162 | 1.08 | 0.768 | 1.62 |
| C=C(/C(=C/C[C@@H](OC(C)=O)c1cccc(OCCO)c1)c1cc(C(=O)OC)ccc1OC)C(C)C | -0.422 | 0.238 | 0.543 | -0.75 | 1.12 | 1.39 | 0.834 | 1.16 | 0.743 | 0.0406 (inactive) | 0.148 | -1.38 (inactive) | -0.251 (inactive) | 3.49 (inactive) | 0.32 (inactive) | -0.19 | -0.152 | 0.875 | 1.36 | 1.73 |
| O=C1OCC=C[C@H]2OC34C=CCN(Cc5ccccc5)C(=O)[C@H]3N(CCCCCCO)C(=O)[C@@H]4[C@@H]12 (stereo not given in full) | 1.29 | -0.0134 | 0.879 | -1.25 | -0.562 | -0.292 | 0.0814 | -0.128 | 0.206 | -3.54 (inactive) | -0.495 | -0.203 (inactive) | -0.955 (inactive) | -1.18 (inactive) | -0.185 (inactive) | -0.447 | -0.238 | 1.6 | 1.29 | -0.289 |
| COC(=O)C(CC#Cc1ccc2c(c1)[C@]1(C(=O)N2)[C@H](c2ccccc2OCCO)N2[C@H](c3ccccc3)[C@H](c3ccccc3)OC(=O)[C@H]2[C@@H]1C(=O)NC[C@H](O)c1ccccc1)C(=O)OC | 1.42 | 1.23 | 3.08 | 0.427 | 0.597 | 1.06 | -0.789 | 0.697 | 1.14 | -0.832 (inactive) | 0.572 | -3.75 (inactive) | -1.26 (inactive) | -0.168 (inactive) | 0.717 (inactive) | 0.0979 | -0.199 | 0.951 | 0.68 | 1.22 |
| COC(=O)[C@@]1(Cc2ccc(OC)cc2)[C@H]2c3cc(C(=O)N4CCCC4)n(Cc4cccc5ccccc45)c3C[C@H]2CN1C(=O)c1ccccc1 | 1.57 | 1.2 | 0.164 | 0.704 | 0.36 | -0.247 | 1.07 | -0.245 | 0.396 | 1.31 (inactive) | 0.43 | -2.8 (inactive) | 1.14 (inactive) | 0.0041 (inactive) | 0.259 (inactive) | 0.688 | 0.447 | -0.25 | 0.338 | -0.338 |
| COc1ccc([Si](C)(C)[C@H]2[C@H](CC(=O)N(CCO)Cc3ccccc3)O[C@@]3(C(=O)N(Cc4cccc(N5CCOC5=O)c4)c4ccccc43)[C@@H]2C)cc1 | 1.65 | 0.922 | 0.647 | 0.206 | 1.06 | 0.494 | -0.791 | 0.857 | 0.321 | 0.271 (inactive) | -0.031 | -4.86 (inactive) | -0.388 (inactive) | 1.27 (inactive) | -0.863 (inactive) | 0.0212 | -0.0523 | 0.898 | 0.931 | 1.22 |
